The text below walks through data of PubChem BioAssay AID602292 (National Center for Advancing Translational Sciences (NCATS), 2012).

Each structure is given as a SMILES string. Screen size: about 1,300 compounds; about 380 (29%) were called active. About 37% were inconclusive and are not listed. Calls follow the shape of the dose curve; as a rule, active = well fitted inhibition curve with a large enough effect; inconclusive = small, poorly fitted or top-dose-only effect; inactive = flat fitted curve, though single readings scatter. The list shows a part of the results. Entries that show only a call come without a potency.
Potency is read from the fitted curve at half-maximal effect.

Thyrotropin receptor (Homo sapiens), sequence (P16473 whole entry, looked up): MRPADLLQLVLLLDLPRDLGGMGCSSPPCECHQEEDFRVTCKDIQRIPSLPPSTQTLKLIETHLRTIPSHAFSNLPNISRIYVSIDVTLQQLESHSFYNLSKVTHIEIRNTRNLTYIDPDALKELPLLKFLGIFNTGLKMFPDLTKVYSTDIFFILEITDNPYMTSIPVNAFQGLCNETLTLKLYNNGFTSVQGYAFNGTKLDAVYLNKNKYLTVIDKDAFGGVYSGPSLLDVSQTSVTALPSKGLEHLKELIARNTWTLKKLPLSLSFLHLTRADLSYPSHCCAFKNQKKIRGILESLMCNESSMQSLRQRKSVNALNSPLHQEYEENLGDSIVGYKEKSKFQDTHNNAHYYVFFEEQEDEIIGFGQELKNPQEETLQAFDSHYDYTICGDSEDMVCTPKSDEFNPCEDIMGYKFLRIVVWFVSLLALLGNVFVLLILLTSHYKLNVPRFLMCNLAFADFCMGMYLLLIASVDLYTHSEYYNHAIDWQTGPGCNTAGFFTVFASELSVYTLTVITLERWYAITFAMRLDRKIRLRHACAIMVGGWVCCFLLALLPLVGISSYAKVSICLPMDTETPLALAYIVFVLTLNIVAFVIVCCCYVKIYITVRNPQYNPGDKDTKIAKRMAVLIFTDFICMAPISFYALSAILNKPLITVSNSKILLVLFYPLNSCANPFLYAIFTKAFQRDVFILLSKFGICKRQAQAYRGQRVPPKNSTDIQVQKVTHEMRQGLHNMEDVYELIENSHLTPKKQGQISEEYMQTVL

This test addresses Thyrotropin receptor (Homo sapiens) (UniProt P16473). Briefly: qHTS for antagonists of the Thyroid Stimulation Hormone Receptor: Hit Validation in Primary Screen. Also: nearly all actives have a fitted effect of over 80% in size. The conditions noted are these: TSHR-expressing cells, cAMP antagonist mode; series mostly up to 58 µM. The gist of the method: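 TSHR-expressing cells were pretreated with compound, then stimulated with TSH at EC80 (4nM final) for 2 hours at 37 deg C. Cellular cAMP measured by competitive HTRF (anti-cAMP cryptate, cAMP-d2) after 30 min at room temperature.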
Background: In qHTS, concentration-response curves come from the screen itself.
Take `CC(C)Nc1nc(SC(C)C(=O)Nc2ccccc2)nc(N(C)C)n1` (stereo not drawn): the Potency result was “inactive”.

For the compound `CC(=O)N(C)c1ccc(N=NC2C(=O)N(C(N)=S)N=C2C)cc1` (stereo not drawn), the Potency entry was “inactive”.

Regarding `Cc1ccc(C)c(N2CCN(S(=O)(=O)c3ccc4c(c3)CC(C)N4C(=O)C3CC3)CC2)c1` (stereo not drawn), the Potency result was “inactive”.

Take `CCOC(=O)c1c(NC(=O)CN2C(=O)NC(C)(c3ccc(OC(F)F)cc3)C2=O)sc(C)c1C` (stereo not drawn): the Potency entry is “inactive”.

As to `Cc1ccccc1NC(=O)C1C2CCCCC21` (stereo not drawn), the Potency result was “inactive”.

Take `Cc1cc(C#N)c(SCC(N)=O)nc1-c1ccc(F)cc1`: the Potency result was “inactive”.

As to `COC(=O)CSc1nc(NCc2ccccc2)nc(N(C)C)n1`, the Potency entry was “inactive”.

`O=S(=O)(Nc1ccc(O)c(Sc2nc3ccccc3s2)c1)c1cccc2ccccc12`: the Potency was 37.9 µM (active).

As to `O=C(Nc1ccncc1)C1CCN(S(=O)(=O)c2cccc(C(F)(F)F)c2)CC1`, the Potency result is “inactive”.

Regarding `Cc1ccnc(OC(C(=O)O)C(OCCc2ccccc2)(c2ccccc2)c2ccccc2)n1` (stereo not drawn), the Potency entry is “inactive”.

For the compound `C=CCn1c(SCC(=O)c2cccs2)nc2sc(CC)cc2c1=O`, the Potency was 21.3 µM (active).

On to `CN(Cc1ccccc1)S(=O)(=O)c1ccc(OCC(=O)NCc2ccccn2)cc1`, for which the Potency result was “inactive”.

Regarding `C=CCNC(=O)c1ccc(NC(=O)C2=CSCCO2)cc1`, the Potency result was “inactive”.

In the case of `Cc1ccc(CCNC(=O)C2CCN(S(=O)(=O)c3cccc4cccnc34)CC2)cc1`, the Potency entry was “inactive”.

Turning to `COc1ccc(NS(=O)(=O)c2cn(C)cn2)cc1Cl`, the Potency result was “inactive”.

On to `CCOc1ccc(N(CC(=O)NCc2ccc(F)cc2)C(=O)CCC(=O)Nc2nccs2)cc1`, for which the Potency result was “inactive”.

As for `O=C(CNC(=O)c1ccco1)OCC(=O)c1ccccc1`, the Potency result was “inactive”.

For `Cc1nn(-c2ccccc2)c(C)c1NC(=O)COc1ccc(Br)cc1Cl`, the Potency is 23.9 µM (active).

For the compound `COc1cccc(CNC(=O)c2nnn(CC(=O)Nc3cc(Cl)ccc3C)c2N)c1`, the Potency entry is “inactive”.

As to `O=[N+]([O-])c1c(NCCO)cc(Sc2nc3ccccc3s2)c2nonc12`, the Potency was 23.9 µM (active).

`Cc1cc2nc(SCCOC(=O)Nc3ccc(Cl)cc3)nc(C)c2cc1C`: the Potency entry was “inactive”.

On to `CCN(CC)c1ccc(C(=O)OCC(=O)N2CCCC2)cc1`, for which the Potency entry is “inactive”.

With `COc1ccc(Cl)cc1NC(=O)C1CCN(C(=O)C2CC(=O)N(c3ccc(C)cc3)C2)CC1` (stereo not drawn), the Potency entry is “inactive”.

Take `CCOC(=O)c1c(S(=O)(=O)NCC(=O)Nc2cccc(C)c2C)c(C)n(C)c1C`: the Potency entry was “inactive”.

In the case of `Cc1cc(C(=O)CCl)c(C)n1CCc1ccccc1`, the Potency is 30.1 µM (active).

As to `N#C/C(=N\Nc1cccc([N+](=O)[O-])c1)C(=O)c1ccc(Br)cc1`, the Potency was 15.1 µM (active).

On to `CCOc1ccc2nc(NC(=O)c3ccc(OCC4CCCO4)cc3)sc2c1` (stereo not drawn), for which the Potency was 30.1 µM (active).

Take `COC(=O)c1ccc(NC(=O)Nc2ccc(F)c(Cl)c2)cc1`: the Potency was 19 µM (active).

As for `CCCC(=O)OCCNc1cc(Sc2nc3ccccc3[nH]2)c2nonc2c1[N+](=O)[O-]`, the Potency is 23.9 µM (active).

As to `Cc1ccccc1-n1sc2cc(F)ccc2c1=O`, the Potency is 19 µM (active).

With `C[C@@H](NC(=O)[C@@H]1Cc2ccccc2CN1)C(=O)NC1CCCCC1`, the Potency entry was “inactive”.

For `Cc1cccc(CC(=O)NCC(=O)NCc2cc(=O)n(C)c(=O)n2C)c1`, the Potency result is “inactive”.

With `O=c1[nH]c(=O)c2nnc(N/N=C/c3ccccc3F)nc2[nH]1`, the Potency result was “inactive”.

As for `CC1=CC(=O)C(C(C)C)=C/C1=N/OS(=O)(=O)c1ccccc1`, the Potency was 8.49 µM (active).

As to `COc1ccc(-c2ccc(SCc3ccccn3)nn2)cc1OC`, the Potency result was “inactive”.

As for `Cc1[nH]n(-c2ccccc2)c(=O)c1N=Nc1c(O)cc(S(=O)(=O)N(C)C)c2ccccc12`, the Potency was 8.49 µM (active).

Take `C=CCN1C(=O)/C(=C/c2ccc(OC(C)=O)c(OCC)c2[N+](=O)[O-])SC1=S`: the Potency was 7.57 µM (active).

In the case of `Cc1ccccc1NC(=O)C1(C)Cc2ccccc2C(=O)O1` (stereo not drawn), the Potency result was “inactive”.

For the compound `Cc1ccc(-c2ccc(/C=N/N=C3/NC(=O)C(CC(=O)O)S3)o2)c([N+](=O)[O-])c1` (stereo not drawn), the Potency entry is “inactive”.

In the case of `Cc1ccc(CCNC(=O)CN2C(=O)COc3ccc(S(=O)(=O)N4CCC(C)CC4)cc32)cc1`, the Potency result was “inactive”.

Regarding `O=[N+]([O-])c1cccc(S(=O)(=O)Nc2nc3ccccc3nc2Nc2cccc(S(=O)(=O)N3CCCCC3)c2)c1`, the Potency is 12 µM (active).

Regarding `Cc1cc(C)cc(C(=O)NC(CC(N)=O)c2ccc(NCCN3CCCC3)c([N+](=O)[O-])c2)c1` (stereo not drawn), the Potency result was “inactive”.

Take `CCN(CCCNC(=O)Cn1ncc2c([nH]c3ccc(C)cc32)c1=O)c1cccc(C)c1`: the Potency result was “inactive”.

As for `CC(C)S(=O)(=O)C1=NSC2=NC(=O)/C(=C\c3ccc(-c4ccccc4)o3)C(=N)N21`, the Potency is 3.79 µM (active).

For `Cc1cccc(OCCCCc2c(C)n[nH]c2C)c1C`, the Potency was 30.1 µM (active).

With `Cc1cccc(NC(=O)CCN2CCN(C)CC2)c1`, the Potency result is “inactive”.

With `CCCn1c(COc2ccccc2OC)nc2ccccc21`, the Potency entry was “inactive”.

`CN(C)c1nc(=S)nc(NCc2ccccc2)[nH]1`: the Potency entry was “inactive”.

In the case of `COc1cccc(NC(=S)N2CCCN(Cc3ccc(F)cc3)C2)c1`, the Potency entry was “inactive”.

With `CC(C)(C)OC(=O)NCCCCCc1cn([C@@H](CO)C(=O)NCCCCCCCCCCC(=O)N2CCN(C(=O)OC(C)(C)C)CC2)nn1`, the Potency was 16.9 µM (active).

Regarding `CC(Sc1nnc2c(n1)[nH]c1ccccc12)C(=O)N(C)C1CCCCC1` (stereo not drawn), the Potency is 26.9 µM (active).

Consider `CC(=O)N/C(=C\c1ccc(Cl)cc1)C(=O)O`, for which the Potency entry was “inactive”.

Consider `Fc1ccc2[nH]c3c(N4CCN(Cc5ccc6c(c5)OCO6)CC4)ncnc3c2c1`, for which the Potency was 23.9 µM (active).

Consider `O=C(NC1CCCCC1)c1cc(-c2ccccc2O)on1`, for which the Potency entry was “inactive”.

Consider `Cc1ccc(N2C(=O)C3C4C=CC(CC4)C3C2=O)cc1Cl` (stereo not drawn), for which the Potency result is “inactive”.

With `O=S(=O)(C/C(=C/CO)S(=O)(=O)c1ccccc1)c1ccccc1`, the Potency entry was “inactive”.

As to `O=C(NCCCN1CCOCC1)c1ccc2c(c1)N(Cc1ccc(Cl)cc1)C(=O)c1ccccc1S2=O` (stereo not drawn), the Potency entry was “inactive”.

`CN(C)C(=O)[C@H]1C[C@H]1[C@@H](O)[C@H](CO)NC(=O)[C@H](COCc1ccccc1)NC(=O)OC(C)(C)C`: the Potency result was “inactive”.

Turning to `O=c1cc(C(F)(F)F)[nH]c2c(C(F)(F)F)cccc12`, the Potency was 2.39 µM (active).

On to `CC1CC(C)CN(CCCNC(=O)CN2C(=O)COc3ccc(S(=O)(=O)N4CCOCC4)cc32)C1` (stereo not drawn), for which the Potency entry was “inactive”.

For the compound `COc1ccc(S(=O)(=O)Nc2ccccc2C(=O)Nc2nc(-c3ccc(F)cc3)cs2)cc1OC`, the Potency was 3.38 µM (active).

Consider `O=C(c1ccc(Cl)c(S(=O)(=O)N2CCCCC2)c1)N1CCCC1`, for which the Potency result was “inactive”.

For `COc1ccc(-c2nc(CS(=O)CC(=O)NCc3ccccc3)c(C)o2)cc1OC` (stereo not drawn), the Potency result is “inactive”.

Turning to `Cc1ccc(/C=N/n2c(COc3ccccc3)n[nH]c2=S)s1`, the Potency entry is “inactive”.

On to `Cc1cccc(/C=C/C(=O)c2cc(Br)ccc(=O)c2O)c1`, for which the Potency is 15.1 µM (active).

On to `NS(=O)(=O)c1ccc(CCNC(=O)c2cc3ccccc3s2)cc1`, for which the Potency result is “inactive”.

In the case of `CC1CC1C(=O)N1CCN(S(=O)(=O)c2cc(C(F)(F)F)cc(C(F)(F)F)c2)CC1` (stereo not drawn), the Potency is 30.1 µM (active).

As for `COc1cc(NC(=O)c2cc3ccccc3cc2O)c(OC)cc1Cl`, the Potency is 10.7 µM (active).

Take `COc1ccccc1C(=O)NCCC(=O)Nc1ccc(OC(F)(F)F)cc1`: the Potency entry is “inactive”.

For `O=C1c2cccnc2C(=O)N1Cc1ccc(S(=O)(=O)N2CCN(c3ccc(Cl)cc3)CC2)cc1`, the Potency entry is “inactive”.

As to `COc1ccc(CNC(=O)C2CCCN2C(=O)NCc2ccccc2)cc1` (stereo not drawn), the Potency result was “inactive”.

On to `O=S(=O)(Nc1cccc(-n2cnnn2)c1)c1ccccc1C(F)(F)F`, for which the Potency entry is “inactive”.

Take `CC(=O)c1ccc(N(C(=O)CNC(=O)c2ccco2)C(C(=O)NC2CCCC2)c2ccncc2)cc1` (stereo not drawn): the Potency entry was “inactive”.

For the compound `CC(=O)Oc1c(I)cc(I)cc1C(=O)Nc1ccc(Cl)cc1`, the Potency is 1.9 µM (active).

As for `CC1=C/C(=N\OS(=O)(=O)c2ccccc2)C(C)=CC1=O`, the Potency is 4.78 µM (active).

Consider `Cc1ccc(NC(=O)Cn2nnc(C(=O)NCCc3ccccc3)c2N)c(C)c1`, for which the Potency result is “inactive”.

In the case of `O=C(O)c1cccc(NC2=C(Cl)C(=O)c3ccccc3C2=O)c1`, the Potency was 23.9 µM (active).

Regarding `COc1cccc(CN(C)C(=O)c2ccc(Oc3ccccc3)cc2)c1OC`, the Potency was 37.9 µM (active).

Consider `O=C(Nc1nnc(C2CC2)s1)c1ccc(Cl)c(S(=O)(=O)N2CCc3ccccc3C2)c1`, for which the Potency is 3.79 µM (active).

As for `O=C(Nc1ccccc1Cl)/C(Cl)=C(\Cl)S(=O)c1ccccc1` (stereo not drawn), the Potency was 26.9 µM (active).

As to `CC1Cc2ccccc2N1C(=O)COC(=O)/C=C/c1cccc(F)c1` (stereo not drawn), the Potency was 30.1 µM (active).

As for `O=C(Cn1ncc2c([nH]c3ccccc32)c1=O)NCC1CCN(Cc2ccc(F)cc2)CC1`, the Potency entry is “inactive”.

For `Cc1cc(NC(=O)c2ccccc2)c(Cl)cc1N`, the Potency result is “inactive”.

For the compound `COc1ccc(N2C(=O)NC(NS(=O)(=O)c3ccc(Cl)cc3)(C(F)(F)F)C2=O)cc1` (stereo not drawn), the Potency entry was “inactive”.

In the case of `Cc1ccc(C(=O)Nc2ccc(Br)c(C(F)(F)F)c2)cc1`, the Potency is 23.9 µM (active).

For the compound `COc1ccc(NC(=S)N(CCCN2CCOCC2)C(C)c2cc3cccc(OC)c3o2)cc1` (stereo not drawn), the Potency result was “inactive”.

Take `O=C(Nc1cc(S(=O)(=O)N2CCCCC2)ccc1Cl)c1ccccc1NS(=O)(=O)c1ccc(F)cc1`: the Potency was 7.57 µM (active).

Turning to `COc1ccc(NC(=O)CCNS(=O)(=O)c2ccc3c(c2)CC(C)N3C(C)=O)cc1` (stereo not drawn), the Potency entry was “inactive”.

Turning to `CCOc1ccc(CNC(=O)CCCn2nc(CC)n3c(cc4occc43)c2=O)cc1`, the Potency entry was “inactive”.

Consider `O=C(CCC(=O)Nc1ccccc1)N/N=C/c1ccncc1`, for which the Potency result was “inactive”.

As to `CCN(CC)C(=O)Cn1c(=O)n(-c2ccccc2)c(=O)c2sccc21`, the Potency result is “inactive”.

As to `CCOc1ccc2nc(NC(=O)CS(=O)(=O)c3ccccc3)sc2c1`, the Potency result is “inactive”.

As to `CC(C)C1Nc2ccc(C(=O)N3CCN(c4ccccn4)CC3)cc2NC1=O` (stereo not drawn), the Potency result was “inactive”.

For `CCCCOCCCNc1ncnc2c1[nH]c1ccccc12`, the Potency was 30.1 µM (active).

Regarding `CC1CCCC(N2CCN(S(=O)(=O)c3ccccc3)CC2)C1` (stereo not drawn), the Potency entry is “inactive”.

Turning to `O=C(CSc1ccc(F)cc1)N1CCC(c2nc3ccccc3s2)CC1`, the Potency is 37.9 µM (active).

In the case of `O=C(COC(=O)C12CC3CC(CC(Br)(C3)C1)C2)Nc1cccc(S(=O)(=O)N2CCOCC2)c1`, the Potency was 23.9 µM (active).

On to `CCc1ccc(NS(=O)(=O)c2cc3[nH]c(=O)c(=O)[nH]c3cc2C)cc1`, for which the Potency entry was “inactive”.
